# Measurements from PubChem BioAssay (NCI).
# The panel holds about 79,000 compounds, 15% with a hit somewhere; the sample as a whole holds those more often. A number with no mark means an inactive call. Active and inactive are the calls of the source. Cut-off read from the data, not from the text of the source: active = growth inhibition above about 70%; inactive = the rest.
# What was measured:
# [1] = NCI Yeast Anticancer Drug Screen. Data for the rad50 strain (AID 155);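 note: 0% = growth of vehicle-only cultures of the same strain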; details: S. cerevisiae rad50 strain growth inhibition; at 50.0 µM; stronger effect = higher value
# Outline: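 Growth of the mutant yeast was measured after compound exposure and referenced to vehicle-treated cultures.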
# [2] = NCI Yeast Anticancer Drug Screen. Data for the mec2-1 strain (AID 157); details: S. cerevisiae mec2-1 strain, at 50.0 µM, stronger effect = higher value
# Outline: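 Using mec2-1 yeast: add compound, measure growth, express inhibition versus vehicle-treated cultures.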
# [3] = NCI Yeast Anticancer Drug Screen. Data for the sgs1 mgt1 strain (AID 161);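 note: 0% = growth of cultures given vehicle only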; details: S. cerevisiae sgs1 mgt1 strain, at 50.0 µM, stronger effect = higher value
# Outline: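 Compounds are added to genetically altered yeast, and growth is compared with cultures given vehicle alone to give percent inhibition.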
# [4] = NCI Yeast Anticancer Drug Screen. Data for the cln2 rad14 strain (AID 165);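 note: 0% = growth equal to vehicle treated cultures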; details: S. cerevisiae cln2 rad14 strain, at 50.0 µM, stronger effect = higher value
# Outline: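 Yeast strain cln2 rad14, bearing defects in cell cycle control and DNA repair, serves as the test system; values reflect growth inhibition compared with vehicle.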
# [5] = NCI Yeast Anticancer Drug Screen. Data for the bub3 strain (AID 167); details: S. cerevisiae bub3 mutant strain, at 50.0 µM, stronger effect = higher value
# Outline: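 Whole-cell yeast assay. The mutant strain was incubated with compounds, and growth inhibition was determined by comparison with vehicle-treated cells.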
# [6] = NCI Yeast Anticancer Drug Screen. Data for the mlh1 rad18 strain (AID 175); details: S. cerevisiae mlh1 rad18 strain growth inhibition; at 50.0 µM; stronger effect = higher value
# Outline: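 Steps: expose repair-defective yeast to compound; measure growth; express inhibition against vehicle-treated controls.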
SMILES,growth inhibition [1],growth inhibition [2] [%],growth inhibition [3],growth inhibition [4],growth inhibition [5],growth inhibition [6]
Cc1ccccc1N1C(=O)[N+]2(CCCCC2)N=C1[O-],-11.1%,2.2,-13.3%,-42.5%,-3.9%,-12.6%
O=C(O)C(NCCNC(C(=O)O)c1ccccc1)c1ccccc1 (configuration not stated),24.2%,6.7,19%,38.6%,15.2%,3.4%
CCCC(=O)C(=O)CCC,-5.25%,-17.4,2.3%,-26.1%,-0.15%,-3.45%
O=S1OC(c2ccccc2)(c2ccccc2)C(c2ccccc2)(c2ccccc2)O1,-29.9%,-16.6,2.2%,11.6%,-13.2%,-17.4%
COC(=O)C(NC(=O)C(=O)NC(C(=O)OC)C(C)(C)S)C(C)(C)S (configuration not stated),3.85%,-9.1,-2.3%,-12.7%,-5%,4.25%
CC(C)Oc1ccc(N2C(=O)C(C)CNC2=S)cc1 (configuration not stated),-13.9%,-1.9,-1.3%,4.9%,6.4%,-8.55%
N#CCSc1c(-c2ccccc2)c(=O)n(-c2ccccc2)c(=S)n1-c1ccccc1,20.7%,-17.9,-2.3%,-16.8%,-20.6%,-0.65%
O=C1C(=O)c2ccccc2C(O)=C1c1ccc(Br)cc1,8.85%,-9.5,-2.8%,-4.9%,-3.65%,-8.9%
CCN1C(=O)Nc2ccc(Cl)cc2C1(O)c1ccccc1 (configuration not stated),6.25%,12.6,1.55%,10.8%,-12.8%,-6.35%
CC(C)S1=C2C(=O)CC(C)(C)CC2=Nc2ccccc21 (configuration not stated),7.65%,-0.65,2.95%,-1.45%,15.8%,-27.9%
O=c1cc(S(=O)(=O)Cc2ccccc2)[nH]c(=O)[nH]1,43%,6.75,0.2%,-43.6%,8.35%,31.2%
CCSC1(SCC)C(=O)OC2=C(CCCCC2)C1N(C)c1ccccc1 (configuration not stated),-15.2%,-12.7,-14.4%,-22.6%,1.1%,-12.7%
CCOC(=O)c1cnc2c(cnn2C(C)C)c1NN,-15.6%,-9.05,48.2%,-23.9%,53.4%,-15.4%
CCOC(=O)CCC(NC(=O)c1ccc(Nc2cnc3ccc(C(F)(F)F)cc3n2)cc1)C(=O)OCC (configuration not stated),24.3%,6.45,12.2%,14.1%,19.9%,-23.8%
N#CC(=Nc1ccccc1N(C(=O)c1ccccc1)C(=O)c1ccccc1)c1ccccc1,-21.3%,-19.4,-30.4%,2.95%,-51.5%,-38.4%
CCOC(=O)/C(C#N)=C/Nc1ccncc1,2.95%,-12.4,16.2%,11.6%,4.25%,16%
COc1cc(/C=C/c2ccnc3ccccc23)ccc1N(C)C,4.7%,24.8,15.6%,-32.3%,29.8%,24.7%
Clc1ccc2nc[nH]c2c1,10.1%,10.1,4.5%,0.7%,5.9%,18.2%
CCCc1cc(=O)oc2c3c(c4c(c12)OC(C)(C)CC4)O[C@H](C)C(C)C3=O (some centres not stated),-26.9%,-30,-28.8%,0.4%,6.85%,-45%
CS(=O)(=O)c1ccc(/C=C2/C=Cc3ccccc32)cc1,19.1%,13.2,6.35%,15.4%,30.2%,14.7%
COc1cc(CC/C(C)=N/O)ccc1OCc1ccccc1,-13.1%,-21.2,0.7%,-39.6%,9.65%,-22.8%

SMILES,growth inhibition [1],growth inhibition [2] [%],growth inhibition [3],growth inhibition [4],growth inhibition [5],growth inhibition [6]
N#CCCN(Cc1ccccc1)C(=S)Nc1cccc(C(F)(F)F)c1,75.8% (active),53,85.2% (active),81.5% (active),70.1% (active),78% (active)
CN(C)C1CS(=O)(=O)C1c1ccccc1 (configuration not stated),19.6%,9,7.1%,-19.5%,8.3%,1.45%
COC(=O)c1cc2cc3ccccc3cc2cc1C(=O)OC,1.7%,14.4,11.8%,-13.4%,-26.1%,-8.8%
ClCc1nn(-c2ccccc2)c(CCl)c1CCl,46.6%,14.3,18.4%,-1.45%,8.25%,-4.55%
CSCC[C@H](NC(C)=O)B1OCCO1,9.85%,21.4,2.95%,6.05%,-4.6%,19.5%
CC(=O)Nc1ccc(CCc2ccc(NC(C)=O)cc2)cc1,-2.9%,-13.7,-7.3%,-60.2%,5.6%,-12.3%
C/C=C/Cc1ccccc1O,7.1%,-3.4,-5.05%,-6.4%,-9.2%,-1.1%
N#CC1(N=Cc2ccc3c(c2)OCO3)c2ccccc2-c2ccccc21,15.2%,6.85,5.8%,-9.35%,8.55%,4.95%
Nc1ccccc1Sc1ccc(C(=O)O)cc1[N+](=O)[O-],19.6%,20.2,7.75%,-3.55%,22.2%,-6.5%
Cc1cn(C2CC(O)C(O)C(C)O2)c(=O)[nH]c1=O (configuration not stated),22.2%,6.15,24.6%,5.8%,12.2%,25.4%
NC(Cc1cc(I)c(O)c(I)c1)C(=O)O (configuration not stated),-0.95%,-6.05,-12.6%,8.2%,8.3%,1.35%
CC(=O)Oc1ccc2ccccc2c1CS(=O)(=O)O,5.6%,6.05,10.9%,4.35%,3.35%,10.4%
O=C1CC2C1C1C=CC2n2c(=O)n(-c3ccccc3)c(=O)n21 (configuration not stated),-11.6%,9.05,13.5%,6%,2.2%,15.4%
CC(C)CC(NC(=O)CNC(=O)/C=C/c1ccco1)C(N)=O (configuration not stated),-16.9%,-29,-9.2%,-11.2%,-10.1%,-18.5%
O=C1C=CC2(CCC23C=CC(=O)O3)O1 (configuration not stated),13%,1.95,11%,4.2%,12.2%,20.1%
CN(C)c1ccc2c(N(C)C)cc(N(C)C)[n+](C)c2c1,7.8%,-23.1,-12.8%,15.2%,-2%,-22.4%
NC(=O)N/N=C(\CC1OC(=O)c2ccccc21)c1ccc([N+](=O)[O-])cc1 (configuration not stated),5.4%,3.85,-17.6%,3.85%,-23.9%,0%
CCOC(=O)/C(=C\c1ccc[nH]1)C(=O)c1ccccc1,48%,-5.9,5%,27.6%,20.1%,9.05%
CC(NC(=O)C(Cc1ccccc1)NC(=O)OCc1ccccc1)C(=O)NC1C(CO)OC(n2cnc3c(N)ncnc32)C1O (configuration not stated),15.3%,-3.9,-2.1%,-1.1%,-2.5%,16.5%
CC(C)CCCCCCCCCCCCC(=O)NCC(=O)NC1C(C)OC(Nc2ncnc3c2ncn3C)C(O)C1O (configuration not stated),10%,-14.5,9.3%,15.6%,4.05%,11.4%
Cc1nc(Nc2ccc(Cl)c(Cl)c2)sc1C(/C=C/c1ccc2c(c1)OCO2)=N/Nc1ccc([N+](=O)[O-])cc1[N+](=O)[O-],-21.2%,-14.3,3.75%,3.45%,-9.55%,2.45%
